# Legend:
# Assay in all cases: DAPPL (digital affinity profiling via proximity ligation, sequencing); 10 mM Tris-HCl pH 7.5, 50 mM NaCl, 1 mM DTT, 4% glycerol, room temperature, 30 min; GST-TFs on glutathione beads, 16-mer random dsDNA library, 0.1% formaldehyde crosslink after washing; high values mean tight binding
# [1] = target: T1, FLI1 (Homo sapiens, UniProt Q01543 1-452); settings: protein: recombinant; tags: N-terminal GST; dsDNA, one strand shown
# T1 sequence: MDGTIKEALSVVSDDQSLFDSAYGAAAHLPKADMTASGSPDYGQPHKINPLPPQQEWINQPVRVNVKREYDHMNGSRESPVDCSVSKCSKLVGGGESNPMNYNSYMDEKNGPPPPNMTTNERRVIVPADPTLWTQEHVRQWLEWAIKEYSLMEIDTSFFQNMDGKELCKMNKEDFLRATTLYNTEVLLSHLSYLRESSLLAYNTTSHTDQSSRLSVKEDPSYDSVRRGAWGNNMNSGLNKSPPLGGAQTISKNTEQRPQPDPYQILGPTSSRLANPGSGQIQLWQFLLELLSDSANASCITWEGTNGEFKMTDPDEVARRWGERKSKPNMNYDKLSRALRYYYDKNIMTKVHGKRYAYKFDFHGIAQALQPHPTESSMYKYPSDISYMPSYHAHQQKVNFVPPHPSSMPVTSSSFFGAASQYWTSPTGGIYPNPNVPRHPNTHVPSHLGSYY
# In short: (§1)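 Human transcription factors were made in yeast as GST fusions, captured on glutathione beads and barcoded with DNA. With a tag-only sample included, the pool was incubated with 200 nmole of a random double-stranded 16-mer DNA library in Tris/NaCl/DTT/glycerol buffer at room temperature for 30 min, then crosslinked with 0.1% formaldehyde after washing, ligated by proximity, amplified and sequenced. For binding signal, each hexamer's read frequency for a factor is divided by its frequency for the tag-only sample.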
# [2] = target: T2, ELK1 (Homo sapiens, UniProt P19419 1-428); settings: protein: recombinant; tags: N-terminal GST; dsDNA, one strand shown
# T2 sequence: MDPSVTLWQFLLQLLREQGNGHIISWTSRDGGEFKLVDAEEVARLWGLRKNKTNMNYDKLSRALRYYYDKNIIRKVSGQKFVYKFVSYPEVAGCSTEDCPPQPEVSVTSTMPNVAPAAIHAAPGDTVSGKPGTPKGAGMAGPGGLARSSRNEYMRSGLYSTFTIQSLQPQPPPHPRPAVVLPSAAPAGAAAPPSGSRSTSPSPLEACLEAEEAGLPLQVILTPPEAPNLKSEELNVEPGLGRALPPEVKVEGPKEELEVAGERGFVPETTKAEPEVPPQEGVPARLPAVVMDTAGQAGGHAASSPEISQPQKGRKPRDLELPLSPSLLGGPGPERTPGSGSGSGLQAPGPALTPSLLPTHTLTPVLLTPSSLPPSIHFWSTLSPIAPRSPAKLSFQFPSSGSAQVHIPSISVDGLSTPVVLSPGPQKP
# In short: as §1
# [3] = target: T3, GABPA (Homo sapiens, UniProt Q06546 1-454); settings: protein: recombinant; tags: N-terminal GST; dsDNA, one strand shown
# T3 sequence: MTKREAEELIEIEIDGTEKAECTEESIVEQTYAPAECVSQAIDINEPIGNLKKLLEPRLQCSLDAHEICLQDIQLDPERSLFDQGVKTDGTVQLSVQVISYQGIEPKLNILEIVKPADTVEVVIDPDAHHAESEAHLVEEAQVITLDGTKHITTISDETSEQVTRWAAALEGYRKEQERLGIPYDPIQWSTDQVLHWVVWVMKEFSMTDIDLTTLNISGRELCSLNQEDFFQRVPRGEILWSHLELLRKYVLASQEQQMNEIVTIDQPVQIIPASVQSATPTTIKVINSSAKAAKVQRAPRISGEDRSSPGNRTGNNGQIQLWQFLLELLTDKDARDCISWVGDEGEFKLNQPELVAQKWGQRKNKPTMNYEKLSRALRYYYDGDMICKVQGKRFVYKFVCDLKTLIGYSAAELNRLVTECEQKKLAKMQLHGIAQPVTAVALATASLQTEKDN
# In short: as §1
# [4] = target: T4, ERG (Homo sapiens, UniProt P11308 1-479); settings: protein: recombinant; tags: N-terminal GST; dsDNA, one strand shown
# T4 sequence: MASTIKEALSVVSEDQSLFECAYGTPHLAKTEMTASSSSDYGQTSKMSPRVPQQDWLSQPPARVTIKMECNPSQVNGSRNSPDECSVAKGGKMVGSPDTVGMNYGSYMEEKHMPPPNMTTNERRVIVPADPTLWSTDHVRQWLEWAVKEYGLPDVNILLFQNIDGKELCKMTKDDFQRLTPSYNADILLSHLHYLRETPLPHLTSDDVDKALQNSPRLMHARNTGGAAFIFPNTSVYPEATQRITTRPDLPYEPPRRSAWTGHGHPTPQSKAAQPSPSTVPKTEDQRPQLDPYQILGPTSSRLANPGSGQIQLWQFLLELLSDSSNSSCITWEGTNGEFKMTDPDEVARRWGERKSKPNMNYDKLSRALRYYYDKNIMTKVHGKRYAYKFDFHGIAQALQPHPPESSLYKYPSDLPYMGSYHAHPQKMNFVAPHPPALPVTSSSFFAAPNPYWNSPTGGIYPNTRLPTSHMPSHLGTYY
# In short: as §1
# [5] = target: ELF1 (Homo sapiens, UniProt P32519 1-619); settings: protein: recombinant; tags: N-terminal GST; dsDNA, one strand shown
# In short: as §1
# [6] = target: T5, EHF (Homo sapiens, UniProt Q9NZC4 1-300); settings: protein: recombinant; tags: N-terminal GST; dsDNA, one strand shown
# T5 sequence: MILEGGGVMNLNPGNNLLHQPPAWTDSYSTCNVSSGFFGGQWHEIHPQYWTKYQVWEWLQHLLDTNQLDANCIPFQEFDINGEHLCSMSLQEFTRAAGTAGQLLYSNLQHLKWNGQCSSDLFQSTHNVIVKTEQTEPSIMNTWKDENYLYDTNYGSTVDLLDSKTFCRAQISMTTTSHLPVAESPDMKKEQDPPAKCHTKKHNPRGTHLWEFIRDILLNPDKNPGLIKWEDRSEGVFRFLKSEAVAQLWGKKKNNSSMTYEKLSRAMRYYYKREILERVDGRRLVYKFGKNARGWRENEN
# In short: as §1
# [7] = target: SPI1 (Homo sapiens, UniProt P17947 1-270); settings: protein: recombinant; tags: N-terminal GST; dsDNA, one strand shown
# In short: as §1
# [8] = target: T6, ELK3 (Homo sapiens, UniProt P41970 1-407); settings: protein: recombinant; tags: N-terminal GST; dsDNA, one strand shown
# T6 sequence: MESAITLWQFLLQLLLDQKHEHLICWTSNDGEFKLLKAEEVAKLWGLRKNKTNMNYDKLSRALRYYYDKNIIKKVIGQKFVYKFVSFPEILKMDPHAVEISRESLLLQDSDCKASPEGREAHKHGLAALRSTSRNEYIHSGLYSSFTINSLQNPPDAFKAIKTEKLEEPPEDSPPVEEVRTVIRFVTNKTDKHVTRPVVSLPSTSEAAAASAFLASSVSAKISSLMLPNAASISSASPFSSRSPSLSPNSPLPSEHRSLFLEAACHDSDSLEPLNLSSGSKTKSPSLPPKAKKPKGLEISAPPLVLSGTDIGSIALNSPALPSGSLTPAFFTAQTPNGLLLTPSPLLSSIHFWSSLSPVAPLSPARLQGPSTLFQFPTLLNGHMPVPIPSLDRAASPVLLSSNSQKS
# In short: as §1
# [9] = target: T7, FEV (Homo sapiens, UniProt Q99581 1-238); settings: protein: recombinant; tags: N-terminal GST; dsDNA, one strand shown
# T7 sequence: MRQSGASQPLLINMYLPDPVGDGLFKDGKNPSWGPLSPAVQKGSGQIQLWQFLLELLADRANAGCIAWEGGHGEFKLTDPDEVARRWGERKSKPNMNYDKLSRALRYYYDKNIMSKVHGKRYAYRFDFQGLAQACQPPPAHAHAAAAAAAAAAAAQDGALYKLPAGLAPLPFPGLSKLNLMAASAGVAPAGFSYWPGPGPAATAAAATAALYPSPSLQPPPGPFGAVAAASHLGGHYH
# In short: as §1
# [10] = target: ETV5 (Homo sapiens, UniProt P41161 1-510); settings: protein: recombinant; tags: N-terminal GST; dsDNA, one strand shown
# In short: as §1
# [11] = target: HSF1 (Homo sapiens, UniProt Q00613 1-529); settings: protein: recombinant; tags: N-terminal GST; chain copies: 3; dsDNA, one strand shown
# In short: as §1
# [12] = target: T8, SPIC (Homo sapiens, UniProt Q8N5J4 1-248); settings: protein: recombinant; tags: N-terminal GST; dsDNA, one strand shown
# T8 sequence: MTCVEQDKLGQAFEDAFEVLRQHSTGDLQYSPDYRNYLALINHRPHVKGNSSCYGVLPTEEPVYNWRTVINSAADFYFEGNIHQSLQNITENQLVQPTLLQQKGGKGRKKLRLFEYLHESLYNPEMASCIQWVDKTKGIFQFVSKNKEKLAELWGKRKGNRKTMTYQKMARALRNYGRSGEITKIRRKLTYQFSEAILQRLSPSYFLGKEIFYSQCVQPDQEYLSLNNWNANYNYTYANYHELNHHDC
# In short: as §1
# [13] = target: ELF4 (Homo sapiens, UniProt Q99607 1-663); settings: protein: recombinant; tags: N-terminal GST; dsDNA, one strand shown
# In short: as §1
# [14] = target: T9, ELK4 (Homo sapiens, UniProt P28324-2 1-405); settings: protein: recombinant; tags: N-terminal GST; dsDNA, one strand shown
# T9 sequence: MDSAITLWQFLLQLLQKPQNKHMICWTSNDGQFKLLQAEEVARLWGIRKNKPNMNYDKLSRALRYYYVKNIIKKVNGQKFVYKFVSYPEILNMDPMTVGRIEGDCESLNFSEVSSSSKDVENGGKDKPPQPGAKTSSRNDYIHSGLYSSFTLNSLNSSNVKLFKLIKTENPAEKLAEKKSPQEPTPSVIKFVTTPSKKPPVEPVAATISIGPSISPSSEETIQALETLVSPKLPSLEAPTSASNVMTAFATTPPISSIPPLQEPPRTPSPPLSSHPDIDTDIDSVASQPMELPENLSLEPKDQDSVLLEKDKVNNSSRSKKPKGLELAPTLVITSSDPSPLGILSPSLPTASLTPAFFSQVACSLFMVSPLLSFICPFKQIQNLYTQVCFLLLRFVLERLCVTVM
# In short: as §1
# [15] = target: T10, ETV2 (Homo sapiens, UniProt O00321 1-342); settings: protein: recombinant; tags: N-terminal GST; dsDNA, one strand shown
# T10 sequence: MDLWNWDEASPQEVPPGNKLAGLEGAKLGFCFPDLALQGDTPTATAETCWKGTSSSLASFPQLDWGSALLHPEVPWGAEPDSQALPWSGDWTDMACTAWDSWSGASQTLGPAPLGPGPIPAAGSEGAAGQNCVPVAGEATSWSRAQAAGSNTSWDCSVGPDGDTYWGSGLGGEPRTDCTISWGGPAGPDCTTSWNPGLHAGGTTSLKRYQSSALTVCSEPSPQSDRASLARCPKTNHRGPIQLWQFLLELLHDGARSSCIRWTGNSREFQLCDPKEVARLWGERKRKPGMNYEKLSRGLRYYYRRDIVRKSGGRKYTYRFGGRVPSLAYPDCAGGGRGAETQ
# In short: as §1
# [16] = target: T11, ELF3 (Homo sapiens, UniProt P78545 1-371); settings: protein: recombinant; tags: N-terminal GST; dsDNA, one strand shown
# T11 sequence: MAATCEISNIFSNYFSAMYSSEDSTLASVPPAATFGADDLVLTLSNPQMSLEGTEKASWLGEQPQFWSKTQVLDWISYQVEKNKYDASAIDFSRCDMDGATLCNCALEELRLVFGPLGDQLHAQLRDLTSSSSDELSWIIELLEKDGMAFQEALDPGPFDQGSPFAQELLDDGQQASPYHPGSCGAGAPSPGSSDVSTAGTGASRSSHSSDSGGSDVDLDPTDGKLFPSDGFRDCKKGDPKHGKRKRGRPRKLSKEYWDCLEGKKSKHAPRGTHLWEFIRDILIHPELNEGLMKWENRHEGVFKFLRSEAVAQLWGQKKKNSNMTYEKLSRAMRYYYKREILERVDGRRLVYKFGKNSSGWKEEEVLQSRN
# In short: as §1
# [17] = target: CRX (Homo sapiens, UniProt O43186 1-299); settings: protein: recombinant; tags: N-terminal GST; dsDNA, one strand shown
# In short: as §1
# [18] = target: ETV1 (Homo sapiens, UniProt P50549 1-477); settings: protein: recombinant; tags: N-terminal GST; dsDNA, one strand shown
# In short: as §1
# Sequence of ELF1 (P32519 whole entry): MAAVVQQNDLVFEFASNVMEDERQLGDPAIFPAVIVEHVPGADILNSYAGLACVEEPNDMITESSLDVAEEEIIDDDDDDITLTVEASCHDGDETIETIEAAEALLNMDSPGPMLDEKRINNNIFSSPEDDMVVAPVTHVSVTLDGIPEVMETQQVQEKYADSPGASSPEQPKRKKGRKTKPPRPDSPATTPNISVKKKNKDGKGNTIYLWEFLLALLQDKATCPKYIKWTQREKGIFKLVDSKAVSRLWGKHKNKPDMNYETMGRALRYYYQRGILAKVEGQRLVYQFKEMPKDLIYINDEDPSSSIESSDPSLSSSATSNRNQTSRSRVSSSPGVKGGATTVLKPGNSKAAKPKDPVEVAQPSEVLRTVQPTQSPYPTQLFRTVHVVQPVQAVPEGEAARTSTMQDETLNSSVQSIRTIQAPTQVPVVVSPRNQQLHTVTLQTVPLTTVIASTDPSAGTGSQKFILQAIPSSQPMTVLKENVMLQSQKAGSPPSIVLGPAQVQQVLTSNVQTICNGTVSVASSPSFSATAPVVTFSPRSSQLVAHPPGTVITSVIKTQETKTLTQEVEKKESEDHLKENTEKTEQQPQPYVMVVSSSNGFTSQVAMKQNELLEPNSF
# Sequence of ETV1 (P50549 whole entry): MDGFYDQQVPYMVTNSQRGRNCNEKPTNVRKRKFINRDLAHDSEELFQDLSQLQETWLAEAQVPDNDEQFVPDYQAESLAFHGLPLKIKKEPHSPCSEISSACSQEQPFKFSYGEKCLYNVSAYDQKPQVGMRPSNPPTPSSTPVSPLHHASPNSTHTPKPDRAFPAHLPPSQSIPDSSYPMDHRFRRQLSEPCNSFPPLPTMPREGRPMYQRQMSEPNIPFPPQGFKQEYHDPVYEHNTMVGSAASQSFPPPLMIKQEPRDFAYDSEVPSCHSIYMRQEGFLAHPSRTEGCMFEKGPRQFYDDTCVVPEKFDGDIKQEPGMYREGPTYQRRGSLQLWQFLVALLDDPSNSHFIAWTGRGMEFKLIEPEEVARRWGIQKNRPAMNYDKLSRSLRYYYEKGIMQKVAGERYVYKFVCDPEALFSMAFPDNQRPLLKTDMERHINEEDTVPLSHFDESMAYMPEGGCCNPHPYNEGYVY
# Sequence of CRX (O43186 whole entry): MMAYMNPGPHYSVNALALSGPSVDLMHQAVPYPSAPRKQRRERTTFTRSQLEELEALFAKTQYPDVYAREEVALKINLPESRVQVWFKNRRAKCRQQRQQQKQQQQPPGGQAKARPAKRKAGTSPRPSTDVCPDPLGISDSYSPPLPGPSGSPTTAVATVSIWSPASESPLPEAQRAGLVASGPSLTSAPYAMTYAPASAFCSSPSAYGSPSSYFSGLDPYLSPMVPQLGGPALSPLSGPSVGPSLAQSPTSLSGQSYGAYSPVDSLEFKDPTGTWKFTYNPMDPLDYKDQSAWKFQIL
# Sequence of ETV5 (P41161 whole entry): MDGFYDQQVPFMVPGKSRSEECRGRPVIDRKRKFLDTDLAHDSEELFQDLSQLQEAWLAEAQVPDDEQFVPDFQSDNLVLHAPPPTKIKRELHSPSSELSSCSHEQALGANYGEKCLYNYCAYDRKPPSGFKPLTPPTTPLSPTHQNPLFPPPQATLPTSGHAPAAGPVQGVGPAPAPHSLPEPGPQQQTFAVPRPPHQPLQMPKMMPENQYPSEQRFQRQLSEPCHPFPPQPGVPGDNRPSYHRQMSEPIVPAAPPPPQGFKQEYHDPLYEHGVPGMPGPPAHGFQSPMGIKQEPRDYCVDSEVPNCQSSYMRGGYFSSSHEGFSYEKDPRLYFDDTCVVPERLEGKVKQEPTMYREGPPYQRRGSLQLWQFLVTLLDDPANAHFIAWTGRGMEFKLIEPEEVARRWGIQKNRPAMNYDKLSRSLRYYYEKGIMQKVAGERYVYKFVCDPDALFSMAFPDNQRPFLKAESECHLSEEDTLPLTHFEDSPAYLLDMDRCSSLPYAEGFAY
# Sequence of HSF1 (Q00613 whole entry): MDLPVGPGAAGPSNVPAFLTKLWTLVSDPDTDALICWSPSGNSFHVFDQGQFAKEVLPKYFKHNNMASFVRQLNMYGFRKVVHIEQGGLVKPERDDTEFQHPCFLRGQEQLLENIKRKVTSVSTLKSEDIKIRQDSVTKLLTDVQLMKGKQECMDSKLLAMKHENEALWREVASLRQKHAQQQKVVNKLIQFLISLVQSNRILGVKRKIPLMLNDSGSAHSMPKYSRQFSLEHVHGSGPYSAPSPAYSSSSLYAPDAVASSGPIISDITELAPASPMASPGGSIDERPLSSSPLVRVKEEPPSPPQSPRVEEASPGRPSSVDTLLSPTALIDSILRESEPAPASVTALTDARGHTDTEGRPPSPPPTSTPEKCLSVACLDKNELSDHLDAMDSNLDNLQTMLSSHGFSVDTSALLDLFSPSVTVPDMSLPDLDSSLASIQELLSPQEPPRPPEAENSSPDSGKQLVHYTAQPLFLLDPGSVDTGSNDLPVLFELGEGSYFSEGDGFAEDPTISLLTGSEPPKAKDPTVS
# Sequence of ELF4 (Q99607 whole entry): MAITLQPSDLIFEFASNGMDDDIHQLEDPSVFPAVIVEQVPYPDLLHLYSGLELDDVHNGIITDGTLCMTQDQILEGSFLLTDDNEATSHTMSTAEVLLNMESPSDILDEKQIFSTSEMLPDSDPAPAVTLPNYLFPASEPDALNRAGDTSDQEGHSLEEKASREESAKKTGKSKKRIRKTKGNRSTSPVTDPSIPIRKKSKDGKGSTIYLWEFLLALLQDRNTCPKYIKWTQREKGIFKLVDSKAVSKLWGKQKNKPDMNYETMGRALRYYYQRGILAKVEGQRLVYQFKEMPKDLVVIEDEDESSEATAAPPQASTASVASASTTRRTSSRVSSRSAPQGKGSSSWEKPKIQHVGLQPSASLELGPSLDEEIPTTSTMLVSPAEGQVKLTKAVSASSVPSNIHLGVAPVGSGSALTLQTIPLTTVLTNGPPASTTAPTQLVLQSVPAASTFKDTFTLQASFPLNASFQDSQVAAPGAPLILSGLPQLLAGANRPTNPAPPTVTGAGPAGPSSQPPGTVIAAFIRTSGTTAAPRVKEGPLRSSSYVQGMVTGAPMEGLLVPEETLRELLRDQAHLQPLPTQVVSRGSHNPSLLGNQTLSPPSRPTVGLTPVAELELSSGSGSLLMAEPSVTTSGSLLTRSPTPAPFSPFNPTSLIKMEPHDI
sequence,measurement,setting,value
ACGTAA,binding signal,[1],"1.07 fold enrichment (6-mer frequency, TF over GST control)"
same,binding signal,[2],"1.2 fold enrichment (6-mer frequency, TF over GST control)"
same,binding signal,[3],"1.17 fold enrichment (6-mer frequency, TF over GST control)"
same,binding signal,[4],"1.03 fold enrichment (6-mer frequency, TF over GST control)"
same,binding signal,[5],"1.07 fold enrichment (6-mer frequency, TF over GST control)"
same,binding signal,[6],"1.04 fold enrichment (6-mer frequency, TF over GST control)"
same,binding signal,[7],"1.05 fold enrichment (6-mer frequency, TF over GST control)"
same,binding signal,[8],"1.15 fold enrichment (6-mer frequency, TF over GST control)"
same,binding signal,[9],"1.07 fold enrichment (6-mer frequency, TF over GST control)"
same,binding signal,[10],"1.16 fold enrichment (6-mer frequency, TF over GST control)"
same,binding signal,[11],"1.17 fold enrichment (6-mer frequency, TF over GST control)"
same,binding signal,[12],"1.12 fold enrichment (6-mer frequency, TF over GST control)"
same,binding signal,[13],"1.14 fold enrichment (6-mer frequency, TF over GST control)"
same,binding signal,[14],"1.12 fold enrichment (6-mer frequency, TF over GST control)"
same,binding signal,[15],"1.12 fold enrichment (6-mer frequency, TF over GST control)"
same,binding signal,[16],"1.07 fold enrichment (6-mer frequency, TF over GST control)"
same,binding signal,[17],"1.27 fold enrichment (6-mer frequency, TF over GST control)"
same,binding signal,[18],"1.12 fold enrichment (6-mer frequency, TF over GST control)"
